Read-outs that look alike come from different tables or passages of the source.
What was measured:
[1] = system: RPS6KA4(Kin.Dom.1-N-terminal); conditions: n = 1
[2] = system: RPS6KA4(Kin.Dom.2-C-terminal); conditions: n = 1
[3] = system: RPS6KA5(Kin.Dom.1-N-terminal); conditions: concentration: 1 μM, replicates: in singlicate; n = 1
[4] = system: RPS6KA5(Kin.Dom.2-C-terminal); conditions: concentration: 1 μM, replicates: in singlicate; n = 1
[5] = system: T1, RSK1(Kin.Dom.1-N-terminal); conditions: concentration: 1 μM, replicates: in singlicate; n = 1
T1 construct: gene RPS6KA1

[6] = system: T2, RSK1(Kin.Dom.2-C-terminal); conditions: concentration: 1 μM, replicates: in singlicate; n = 1
T2 construct: gene RPS6KA1

[7] = system: T3, RSK2(Kin.Dom.1-N-terminal); conditions: concentration: 1 μM, replicates: in singlicate; n = 1
T3 construct: gene RPS6KA3

[8] = system: T4, RSK2(Kin.Dom.2-C-terminal); conditions: concentration: 1 μM, replicates: in singlicate; n = 1
T4 construct: gene RPS6KA3

[9] = system: T5, RSK3(Kin.Dom.1-N-terminal); conditions: concentration: 1 μM, replicates: in singlicate; n = 1
T5 construct: gene RPS6KA2

[10] = system: T6, RSK3(Kin.Dom.2-C-terminal); conditions: concentration: 1 μM, replicates: in singlicate; n = 1
T6 construct: gene RPS6KA2

[11] = system: T7, RSK4(Kin.Dom.1-N-terminal); conditions: concentration: 1 μM, replicates: in singlicate; n = 1
T7 construct: gene RPS6KA6

[12] = system: T8, RSK4(Kin.Dom.2-C-terminal); conditions: concentration: 1 μM, replicates: in singlicate; n = 1
T8 construct: gene RPS6KA6

S6K1 = conditions: concentration: 1 μM, replicates: in singlicate; n = 1
SBK1 = conditions: concentration: 1 μM, replicates: in singlicate; n = 1
SGK2 = conditions: concentration: 1 μM, replicates: in singlicate; n = 1
SGK3 = conditions: concentration: 1 μM, replicates: in singlicate; n = 1
SGK = conditions: concentration: 1 μM, replicates: in singlicate; n = 1
SIK2 = conditions: concentration: 1 μM, replicates: in singlicate; n = 1
SIK = conditions: concentration: 1 μM, replicates: in singlicate; n = 1
SLK = conditions: concentration: 1 μM, replicates: in singlicate; n = 1
[13] = concentration: 1 μM, replicates: in singlicate
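Also: KINOMEscan kinase panel screen.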

With `O=C(Nc1n[nH]c2cc(-c3ccoc3)ccc12)C1CC1` [SB-738481] the “%Inh” value [1, 13] was 0%, the “%Inh” value [2, 13] was 11% and the “%Inh” value [3] was 0%. The “%Inh” value [4] was 0%, the “%Inh” value [5] was 12% and the “%Inh” value [6] was 0%. The “%Inh” value [7] was 1%, the “%Inh” value [8] was 0% and the “%Inh” value [9] was 0%. For the same molecule, the “%Inh” value [10] was 2%, the “%Inh” value [11] was 3% and the “%Inh” value [12] was 1%. For the same molecule, the “%Inh” value (S6K1) was 36%, the “%Inh” value (SBK1) was 0% and the “%Inh” value (SGK2) was 5%. The “%Inh” value (SGK3) was 28%, the “%Inh” value (SGK) was 1% and the “%Inh” value (SIK2) was 0%. The “%Inh” value (SIK) was 0% and the “%Inh” value (SLK) was 2%.

With `COc1cc2c(cc1OCCN1CCNCC1)ncc1c3ccc(C#N)cc3[nH]c21` the “%Inh” value [1, 13] was 0%, the “%Inh” value [2, 13] was 20% and the “%Inh” value [3] was 0%. The “%Inh” value [4] was 38%, the “%Inh” value [5] was 13% and the “%Inh” value [6] was 12%. The “%Inh” value [7] was 54%, the “%Inh” value [8] was 0% and the “%Inh” value [9] was 16%. The “%Inh” value [10] was 0%, the “%Inh” value [11] was 73% and the “%Inh” value [12] was 7%. For the same molecule, the “%Inh” value (S6K1) was 52%, the “%Inh” value (SBK1) was 63% and the “%Inh” value (SGK2) was 46%. For the same molecule, the “%Inh” value (SGK3) was 34%, the “%Inh” value (SGK) was 67% and the “%Inh” value (SIK2) was 79%. For the same molecule, the “%Inh” value (SIK) was 18% and the “%Inh” value (SLK) was 23%.

In the case of `COc1cc(Nc2nccc(N3CCC(NC(=O)Nc4cccc(C(C)=O)c4)C3)n2)cc(OC)c1OC` (stereo not drawn) [GSK1379753], the “%Inh” value [1, 13] is reported as 7%, the “%Inh” value [2, 13] is reported as 0% and the “%Inh” value [3] is reported as 9%. For the same molecule, the “%Inh” value [4] was 6%, the “%Inh” value [5] was 15% and the “%Inh” value [6] was 5%. For the same molecule, the “%Inh” value [7] was 10%, the “%Inh” value [8] was 67% and the “%Inh” value [9] was 17%. For the same molecule, the “%Inh” value [10] was 0%, the “%Inh” value [11] was 15% and the “%Inh” value [12] was 12%. For the same molecule, the “%Inh” value (S6K1) was 19%, the “%Inh” value (SBK1) was 11% and the “%Inh” value (SGK2) was 5%. For the same molecule, the “%Inh” value (SGK3) was 0%, the “%Inh” value (SGK) was 0% and the “%Inh” value (SIK2) was 0%. For the same molecule, the “%Inh” value (SIK) was 0% and the “%Inh” value (SLK) was 30%.

In the case of `Cc1cccc(Nc2nc(N[C@H]3CCNC3)ncc2C(N)=O)c1.Cl` [GSK2197149], the “%Inh” value [1, 13] is reported as 0%, the “%Inh” value [2, 13] is reported as 0% and the “%Inh” value [3] is reported as 2%. For the same molecule, the “%Inh” value [4] was 0%, the “%Inh” value [5] was 22% and the “%Inh” value [6] was 31%. The “%Inh” value [7] was 31%, the “%Inh” value [8] was 0% and the “%Inh” value [9] was 23%. The “%Inh” value [10] was 4%, the “%Inh” value [11] was 30% and the “%Inh” value [12] was 23%. The “%Inh” value (S6K1) was 5%, the “%Inh” value (SBK1) was 42% and the “%Inh” value (SGK2) was 12%. For the same molecule, the “%Inh” value (SGK3) was 0%, the “%Inh” value (SGK) was 0% and the “%Inh” value (SIK2) was 30%. For the same molecule, the “%Inh” value (SIK) was 35% and the “%Inh” value (SLK) was 30%.

In the case of `FC(F)(F)c1ccc(/C=C/c2cncnc2Nc2ccc3[nH]c(Cc4ccccc4)nc3c2)cc1` [GW709199], the “%Inh” value [1, 13] is reported as 25%, the “%Inh” value [2, 13] is reported as 0% and the “%Inh” value [3] is reported as 0%. For the same molecule, the “%Inh” value [4] was 6%, the “%Inh” value [5] was 3% and the “%Inh” value [6] was 0%. The “%Inh” value [7] was 11%, the “%Inh” value [8] was 48% and the “%Inh” value [9] was 13%. For the same molecule, the “%Inh” value [10] was 0%, the “%Inh” value [11] was 0% and the “%Inh” value [12] was 0%. The “%Inh” value (S6K1) was 0%, the “%Inh” value (SBK1) was 0% and the “%Inh” value (SGK2) was 0%. For the same molecule, the “%Inh” value (SGK3) was 0%, the “%Inh” value (SGK) was 0% and the “%Inh” value (SIK2) was 4%. The “%Inh” value (SIK) was 20% and the “%Inh” value (SLK) was 5%.

With `CN1CCN(Cc2cccc(-c3ccc4c(Nc5ccc(Oc6ccccc6)cc5)ccnc4c3)c2)CC1` [GW578342] the “%Inh” value [1, 13] was 0%, the “%Inh” value [2, 13] was 0% and the “%Inh” value [3] was 0%. For the same molecule, the “%Inh” value [4] was 21%, the “%Inh” value [5] was 26% and the “%Inh” value [6] was 99.1%. For the same molecule, the “%Inh” value [7] was 0%, the “%Inh” value [8] was 15% and the “%Inh” value [9] was 0%. The “%Inh” value [10] was 7%, the “%Inh” value [11] was 0% and the “%Inh” value [12] was 0%. The “%Inh” value (S6K1) was 0%, the “%Inh” value (SBK1) was 11% and the “%Inh” value (SGK2) was 0%. The “%Inh” value (SGK3) was 1%, the “%Inh” value (SGK) was 7% and the “%Inh” value (SIK2) was 1%. For the same molecule, the “%Inh” value (SIK) was 0% and the “%Inh” value (SLK) was 0%.

For `O=C(Nc1cccc(Oc2ccc3nc(NC(=O)C4CC4)cn3n2)c1)c1ccccc1C(F)(F)F`, the “%Inh” value [1, 13] was 35%, the “%Inh” value [2, 13] was 0% and the “%Inh” value [3] was 0%. The “%Inh” value [4] was 17%, the “%Inh” value [5] was 6% and the “%Inh” value [6] was 0%. The “%Inh” value [7] was 0%, the “%Inh” value [8] was 55% and the “%Inh” value [9] was 6%. The “%Inh” value [10] was 0%, the “%Inh” value [11] was 0% and the “%Inh” value [12] was 0%. The “%Inh” value (S6K1) was 0%, the “%Inh” value (SBK1) was 0% and the “%Inh” value (SGK2) was 7%. The “%Inh” value (SGK3) was 0%, the “%Inh” value (SGK) was 0% and the “%Inh” value (SIK2) was 28%. The “%Inh” value (SIK) was 1% and the “%Inh” value (SLK) was 32%.

With `CCn1c(-c2nonc2N)nc2c(C#CC(C)(C)O)ncc(OCCCCN)c21.O=C(O)C(F)(F)F.O=C(O)C(F)(F)F` [GSK507274] the “%Inh” value ([1]; 1 µM) was 10%, the “%Inh” value ([2]; 1 µM) was 99% and the “%Inh” value [3] was 37%. The “%Inh” value [4] was 74%, the “%Inh” value [5] was 18% and the “%Inh” value [6] was 0%. For the same molecule, the “%Inh” value [7] was 19%, the “%Inh” value [8] was 0% and the “%Inh” value [9] was 11%. For the same molecule, the “%Inh” value [10] was 6%, the “%Inh” value [11] was 2% and the “%Inh” value [12] was 7%. The “%Inh” value (S6K1) was 1%, the “%Inh” value (SBK1) was 44% and the “%Inh” value (SGK2) was 12%. The “%Inh” value (SGK3) was 2%, the “%Inh” value (SGK) was 0% and the “%Inh” value (SIK2) was 5%. The “%Inh” value (SIK) was 2% and the “%Inh” value (SLK) was 1%.

In the case of `CC(C)c1nc(-c2cccc(NS(=O)(=O)c3c(F)cccc3F)c2F)c(-c2ccnc(Nc3ccc(N4CCOCC4)nc3)n2)s1` [GSK2008607], the “%Inh” value [1, 13] is reported as 0%, the “%Inh” value [2, 13] is reported as 0% and the “%Inh” value [3] is reported as 2%. The “%Inh” value [4] was 0%, the “%Inh” value [5] was 100% and the “%Inh” value [6] was 12%. For the same molecule, the “%Inh” value [7] was 41%, the “%Inh” value [8] was 0% and the “%Inh” value [9] was 45%. For the same molecule, the “%Inh” value [10] was 0%, the “%Inh” value [11] was 10% and the “%Inh” value [12] was 39%. For the same molecule, the “%Inh” value (S6K1) was 82%, the “%Inh” value (SBK1) was 40% and the “%Inh” value (SGK2) was 9%. The “%Inh” value (SGK3) was 28%, the “%Inh” value (SGK) was 40% and the “%Inh” value (SIK2) was 91.3%. For the same molecule, the “%Inh” value (SIK) was 99.5% and the “%Inh” value (SLK) was 97%.

— publication PMC5540273 (PLoS ONE, 2017)
